Measurements reported in PubChem BioAssay AID720504 (National Center for Advancing Translational Sciences (NCATS), 2013).
Out of some 360,000 compounds screened, about 10,000 (2.8%) were called active. Another 4% or so got no clear call; they are omitted. This is one part of a sample in which actives are shown more often than they occur. Calls follow the shape of the dose curve; as a rule, active = well fitted inhibition curve with a large enough effect; inconclusive = small, poorly fitted or top-dose-only effect; inactive = flat fitted curve, though single readings scatter.

Each molecule was assayed against Serine/threonine-protein kinase PLK1 (Homo sapiens) (UniProt P53350) (assay: qHTS for Inhibitors of PLK1-PDB (polo-like kinase 1 - polo-box domain): Primary Screen). Conditions: Plk1 PBD binding of FITC phosphopeptide, fluorescence polarization.
Sequence of Serine/threonine-protein kinase PLK1 (Homo sapiens) (P53350 whole entry, looked up, the tested form may be a part): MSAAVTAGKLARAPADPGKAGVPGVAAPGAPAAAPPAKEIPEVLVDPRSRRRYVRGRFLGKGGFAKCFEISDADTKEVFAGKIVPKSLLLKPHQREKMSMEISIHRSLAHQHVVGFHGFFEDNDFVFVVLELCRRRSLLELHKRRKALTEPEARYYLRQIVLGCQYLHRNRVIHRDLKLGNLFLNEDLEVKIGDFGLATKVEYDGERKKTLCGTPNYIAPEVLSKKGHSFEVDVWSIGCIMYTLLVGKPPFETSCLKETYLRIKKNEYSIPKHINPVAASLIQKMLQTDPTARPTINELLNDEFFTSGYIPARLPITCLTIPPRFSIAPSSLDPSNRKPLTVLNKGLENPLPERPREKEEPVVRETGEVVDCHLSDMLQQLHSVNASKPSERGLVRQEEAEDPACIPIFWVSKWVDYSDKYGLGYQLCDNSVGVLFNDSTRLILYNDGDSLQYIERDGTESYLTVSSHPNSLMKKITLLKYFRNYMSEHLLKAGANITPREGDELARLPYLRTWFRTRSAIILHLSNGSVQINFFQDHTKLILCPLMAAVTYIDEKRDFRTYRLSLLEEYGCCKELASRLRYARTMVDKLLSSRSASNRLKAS
From the text: The polo-like kinase 1 (Plk1) is a member of a conserved subfamily of serine / threonine protein kinases that plays a pivotal roles in cell proliferation. It has a C-terminal non-catalytic region called the polo-box domain (PBD) that plays a crucial role in the subcellular localization of the Plk1. […] Furthermore, depletion of the overexpressed Plk1 by RNAi efficiently induces apoptotic cell death in cancer and reduces tumor growth in mouse xenograft models. Thus, targeting Plk1 is an appealing strategy for anti-cancer therapy. Therefore, this project aimed to screen the Molecular Libraries Small Molecule Repository (MLSMR) using a novel approach to find inhibitors that target the Plk1 PBD instead of the conventional N-terminal catalytic domain. This project employed a fluorescence polarization (FP) assay using a FITC-conjugated phospho-9-mer (p-9-mer) peptide and purified human Plk1 PBD protein. The identified small molecule inhibitors of Plk1 PBD can then further be developed into useful tools for biomedical and clinical research that complements or replaces current relevant disease therapy. NIH Chemical Genomics Center [NCGC] NIH Molecular Libraries Probe Centers Network [MLPCN] MLPCN Grant: MH100728 Assay Submitter (PI): Kyung Lee, NCI
Four microliter of 25 nM FITC-p-9-mer + 60 nM Plk1 PBD in buffer solution (final concentrations 25 nM and 60 nM respectively) or 4 uL of 25 nM FITC-p-9-mer (final concentration 25 nM) in buffer will be dispensed into a 1,536 Greiner medium-binding black solid plate. Small molecules at final concentrations of 18 nM to 57 uM and positive control phospho-9-mer (sequence: Ac-PPLHSpTAI-NH2) at final concentrations 26 nM to 57 uM and phospho-13-mer (sequence: Ac-[…]pTAI-NH2) at final concentrations of 1 nM to 2.3 uM will be pin-transferred (23 nL) to the plate via a Kalypsys pin-tool robotics equipped with a 1,536-pin array. The reaction plate will be centrifuged for 1 min at 1000 rpm and incubated at room temperature for 10 min. The FITC fluorescence signals will be read using the PerkinElmer ViewLux plate reader at 480 / 20 nm excitation and 540 / 20 nm S and P polarization emission wavelengths. Reagent bottles will be kept submerged into 4 °C recirculating chiller bath and all liquid lines will be covered with aluminum foil to minimize degradation. Library plates will be screened starting from the lowest to the highest concentrations to minimize compound carryover. Vehicle only plates, with DMSO being pin-transferred instead of compound solutions, will be included regularly throughout the screen to record any systematic shifts in assay signal.
% is scaled to controls: 0 for no effect and ±100 for the full control effect; potency is read from the fitted curve at half-maximal effect.
Also: nearly all actives have a fitted effect of over 65% in size.
For Max response, negative = inhibition in this document: series mostly up to about 57 µM.

Max response, negative = inhibition, inactive:
CC(=O)Nc1cc(-c2ccc(N3CCN(C)CC3)cc2)cn2c(-c3cccc(C(=O)N(C)C)c3)cnc12 -2.75%
CCc1cccc(C)c1NC(=O)CSc1nnc(-c2ccco2)n1N -0.459%
Cc1nc2ccc(NC(=S)N3CCC(C)CC3)cc2nc1C 0.665%
O=C(Oc1cccc(C(=S)N2CCOCC2)c1)c1cccc(Cl)c1 -12.2%
O=C(CSc1cccc[n+]1[O-])NCCCc1ccccc1 -10.9%
COc1ccc(-c2cc(NC=O)c3ncc(-c4cccc(C(=O)N(C)C)c4)n3c2)c(OC)c1 -16.4%
Cn1c(=O)[nH]c(=O)c2c1nc(N(CCO)Cc1ccccc1)n2Cc1ccccc1Cl -7.01%
COC(=O)c1ccc(COC(=O)c2c(C)nn(Cc3ccccc3Cl)c2Cl)o1 -10.8%
Cc1cc(C)n2nc(C(=O)N3CCN(Cc4ccc5c(c4)OCO5)CC3)nc2n1 -1.06%
CCOP(=O)(OCC)C(Cc1ccccc1)N=C(c1ccccc1)c1ccccc1 (stereo unspecified) -2.76%
O=C(NCc1ccco1)c1cccc(-c2ccc3nncn3c2)c1 6.92%
O=C(C[C@H]1CC[C@H]2[C@@H](COC[C@H](O)CN2C(=O)c2ccccn2)O1)N1CCN(c2ccccc2)CC1 -2.29%
O=C(Nc1ccccc1[N+](=O)[O-])C1C(c2ccccc2)=C1c1ccccc1 0.94%
Cc1ccc(S(=O)(=O)N2CCC(=O)N([C@H](COCc3ccccc3)C(C)C)CC2)cc1 -7.98%
CC1(Oc2ccccc2-c2ccno2)CCN(Cc2ccc(-c3ccccc3)o2)C1 (stereo unspecified) -2.77%
CC(=O)c1cccc(-c2cnc3c(NC=O)cc(-c4ccc(N(C)C)cc4)cn23)c1 -10.2%
O=c1[nH]n2c(-c3ccccc3)nc(O)c2c2ccccc12 -5.86%
Cc1cccc(NC(=O)CSC(N)=O)c1C -17.1%
Cc1cccc(C(=O)OCC(=O)Nc2sccc2C(N)=O)c1C 4.89%
O=C(CN1CCN(c2ccccn2)CC1)Nc1ccc(Br)cc1 -15.1%
O=C(C1CCN(Cc2ccc(Cl)cc2)CC1)N1CCN(Cc2ccc3c(c2)OCO3)CC1 2.77%
CCC(CC)c1nnc(NC(=O)C2=COCCO2)s1 -0.0349%
COc1ccc(-c2nc(SCC(=O)N3CCCC3)n[nH]2)cc1 -1.92%
O=C(c1ccco1)N1CCN(C(=O)C2CC(c3ccc(Cl)c(Cl)c3)=NO2)CC1 (stereo unspecified) -17%
O=C(NCc1cccnc1)c1cc(C2CCCN(C(=O)C3CCCCC3)C2)on1 (stereo unspecified) 0.902%
CCOC(=O)CSc1nccc(N(C)C)c1C#N -3.55%
COc1ccccc1-n1c(SCC(=O)O)nc2sc3c(c2c1=O)CCC3 -11.7%
CC1CCN(S(=O)(=O)c2ccc(S(=O)(=O)NCc3cccnc3)cc2)CC1 -9.09%
Cc1nc(Cl)c(C#N)c2c1CCCC2 -17.7%
O=C(Cn1ncc(N2CCCC2)c(Br)c1=O)c1ccc(Cl)cc1 -7.29%
Cc1cccc(CNC(=O)c2sc(=O)n(Cc3ccccc3C)c2C)c1 -6.16%
CCCCN1CC(C)(C)[C@H](CC(=O)Nc2ccc(Br)cc2)C1=O 2.01%
Nn1c(SCC(=O)Nc2nccs2)nnc1-c1ccco1 -17.8%
CC(=O)c1ccc(Nc2nc(C(N)c3ccccc3Cl)cs2)cc1 (stereo unspecified) -10.4%
CCc1nc2ccc(C(=O)NC3CCN(Cc4ccccc4)CC3)cn2c1N(C)CCN1CCOCC1 -5.14%
Cc1ccc(-c2cnc(C(O)c3cc(Cl)cc(Cl)c3)[nH]2)cc1 (stereo unspecified) 5.64%
O=S(=O)(c1ccc2ccccc2c1)N1CCN(S(=O)(=O)N2CCOCC2)CC1 -4%
CCn1c(CC(=O)Nc2ccccc2)nnc1SCC(=O)N1CCOCC1 -0.409%
O=Nc1c(O)cc(O)c2ccccc12 -5.49%
CCCC/S(C)=N/S(=O)(=O)c1ccc(C)cc1 (stereo unspecified) -5.69%
CS(=O)(=O)c1cccc(-c2ccc3nncn3c2)c1 -8.79%
COCCn1c(SCC(=O)Nc2nc(C)cs2)nnc1C(C)C -12.4%
O=C(C(=O)N1CCN(c2ccccc2)CC1)c1ccc2c(c1)OCO2 -10.2%
N#CC1=C(N)N(c2ccccc2)C2=C(C(=O)CCC2)C1c1ccccc1 (stereo unspecified) -0.426%
C[C@H]1COc2cc(N3CCSCC3)ccc2S(=O)(=O)N1 -1.34%
CC(=O)N1c2ccc(S(=O)(=O)N(C)CC(=O)N(C)Cc3ccccc3)cc2CC1C (stereo unspecified) 5.96%
COC(=O)CNC(=O)c1ccc(OC2CCN(C(=O)C3CC3)CC2)cc1 -1.29%
O=C(NCCC1=CCCCC1)c1ccc(-n2cncn2)cc1 7.38%
CC(=O)C[C@@H]1OC[C@H](CO)N1S(=O)(=O)c1ccc(C)cc1 -6.97%
CCn1c(SCC(=O)N/N=C/c2ccncc2)nc2ccccc21 -2.87%
C[N+](C)(C)CCNC(=O)c1c[nH]c2ccccc12 -0.504%
C/C(COc1ccccc1)=N\NC(=O)c1nnn(-c2nonc2N)c1-c1ccc(C)cc1 -7.46%
O=C(c1cccs1)N1C[C@H](n2cc(C3CC3)nn2)[C@@H](O)C[C@@H]1c1ccccc1 0.263%
O=C1NC[C@H](CCCCN2C[C@H](Cc3ccc(O)cc3)N(CC3CCCCC3)C(=O)C2=O)N(CCc2ccccc2)C1=O -5.25%
FC(F)(F)c1ccccc1Cc1c(-c2ccccc2)nc2c3ccccc3ccn12 5.06%
COc1cccc(-n2c(=S)sc3c(=O)n(-c4ccccc4OC)c(SCC4OCCO4)nc32)c1 4.69%
CCCCCc1c(-c2cccc(Br)c2)ncn1CCc1ccccc1OC -9.6%
Nc1ncnc2c1ncn2[C@@H]1O[C@H](CNC(=O)[C@H](N)Cc2cccnc2)[C@@H](O)[C@H]1O -2.93%
COc1ccccc1N1CCN(c2ncnc3sc(C)c(-c4ccccc4)c23)CC1 8.83%
Cc1sc2nc(-c3ccccc3F)oc(=O)c2c1C -3.03%
Cc1cccc(OCC(O)Cn2c(N3CCCCC3)nc3c2c(=O)[nH]c(=O)n3C)c1 (stereo unspecified) -3.66%
O=C(OC1CC2CC1[C@H]1CCCCN1C2=O)N1CCOCC1 (stereo partly specified) -1.86%
C[C@H]1CCC(=O)N([C@H](CSc2ccccc2)Cc2ccccc2)CC1 -3.56%
O=C(Nc1ccc(F)cc1)Nc1nnc([C@H]2C[C@H](O)[C@@H](CO)O2)s1 3.58%
COC(=O)c1c(C)[nH]c(C)c1-c1ccc([N+](=O)[O-])cc1 -17.8%
CC1CCN(C(=S)NC(=O)c2ccccc2Br)CC1 -2.34%
CCNC(=O)C1CCCN(C(=O)c2cc(F)ccc2C)CC1 (stereo unspecified) -1.52%
C[C@@H]1Cn2cnc(C(=O)Nc3ccc(CNC(=O)OC(C)(C)C)cc3)c2C(=O)N1 -11.4%
O=C(O)COc1nsnc1N1CCOCC1 -5.74%
CCOC(=O)CSc1nc(C)c(Oc2ccc(Cl)cc2Cl)c(=O)[nH]1 -19.2%
O=C(c1ccc(Cl)c(Cl)c1)N1CCCC1 -20.7%
COC(=O)c1ccccc1N=NNc1ccc([N+](=O)[O-])cc1 0.193%
CC(C)NC(=O)Nc1ccc2c(c1)C(=O)N([C@H](C)CO)C[C@H](C)[C@@H](CN(C)Cc1ccc(C(F)(F)F)cc1)OCCCC[C@@H](C)O2 -16.7%

Potency, active:
Cc1sc(NC(=O)C2=COCCO2)c(C#N)c1C 11.9 µM
Cc1cc(C(=O)COC(=O)c2cccs2)c(C)n1-c1c(C)n(C)n(-c2ccccc2)c1=O 29.9 µM
COC(=O)/C=C\C(=O)Nc1cccc([N+](=O)[O-])c1 5.97 µM
O=C(c1ccc[nH]c1=S)N1CCN(S(=O)(=O)c2ccc(Br)cc2Cl)CC1 26.7 µM
CCn1c(SCC(=O)N/N=C/C=C/c2ccccc2[N+](=O)[O-])nnc1-c1ccccc1 23.8 µM
Cc1cc(Br)ccc1SCC(=O)OCC(=O)NCc1ccc2c(c1)OCO2 29.9 µM
CCOC(=O)C1(CCOC)CCN(Cc2cc3ccccc3s2)CC1 10.6 µM
Oc1ccc2ccc3cccc[n+]3c2c1 4.74 µM
Cc1ccc(N(C(=O)C(F)(F)F)C(C(=O)NC2CCCCC2)c2ccncc2)cc1C (stereo unspecified) 11.9 µM
NC(=O)C1(C(N)=O)OC1c1ccc(Cl)cc1Cl (stereo unspecified) 16.8 µM
CCc1ccc(NC(=O)Cn2ncn3c(cc4ccccc43)c2=O)cc1 15 µM
COc1ccc(S(=O)(=O)Nc2ccc(O)c(Sc3nc4ccccc4s3)c2)cc1 16.8 µM
CC(=O)N1Cc2ccccc2CC1C(=O)O (stereo unspecified) 2.67 µM
CC(=O)N1c2ccccc2N(Cc2ccc([N+](=O)[O-])cc2)C(=O)C1(C)C 29.9 µM
S=c1[nH]c2ccccc2c2ccccc12 18.9 µM
O=C(NC(=S)Nc1ccccc1C(=O)O)c1ccc(-c2ccc(Br)cc2)o1 13.4 µM
COC(=O)c1nc(NC(=O)c2ccccc2)n[nH]1 26.7 µM
O=C(C[n+]1ccccc1)N/N=C/c1ccc(O)cc1 26.7 µM
